Data published in the supplement of paper PMC11732987, “Enantioselective OTUD7B fragment discovery through chemoproteomics screening and high-throughput optimisation” (Communications Chemistry, 2025).
Unmarked numbers belong to inactive results.

Assays:
Assay in all cases: log2 ratio of Biotin-Ahx-Ub-VS probe labelling (fragment/DMSO); higher = less target engagement (more negative = stronger competition), active = hit call of the paper (q ≤ 0.05, log2 ratio ≤ -1)
Details in all cases: compound concentration: 200 uM; treatment time: 3 h
USP42 = target: T1, USP42 (UniProt Q9H9J4)
T1 sequence (whole entry): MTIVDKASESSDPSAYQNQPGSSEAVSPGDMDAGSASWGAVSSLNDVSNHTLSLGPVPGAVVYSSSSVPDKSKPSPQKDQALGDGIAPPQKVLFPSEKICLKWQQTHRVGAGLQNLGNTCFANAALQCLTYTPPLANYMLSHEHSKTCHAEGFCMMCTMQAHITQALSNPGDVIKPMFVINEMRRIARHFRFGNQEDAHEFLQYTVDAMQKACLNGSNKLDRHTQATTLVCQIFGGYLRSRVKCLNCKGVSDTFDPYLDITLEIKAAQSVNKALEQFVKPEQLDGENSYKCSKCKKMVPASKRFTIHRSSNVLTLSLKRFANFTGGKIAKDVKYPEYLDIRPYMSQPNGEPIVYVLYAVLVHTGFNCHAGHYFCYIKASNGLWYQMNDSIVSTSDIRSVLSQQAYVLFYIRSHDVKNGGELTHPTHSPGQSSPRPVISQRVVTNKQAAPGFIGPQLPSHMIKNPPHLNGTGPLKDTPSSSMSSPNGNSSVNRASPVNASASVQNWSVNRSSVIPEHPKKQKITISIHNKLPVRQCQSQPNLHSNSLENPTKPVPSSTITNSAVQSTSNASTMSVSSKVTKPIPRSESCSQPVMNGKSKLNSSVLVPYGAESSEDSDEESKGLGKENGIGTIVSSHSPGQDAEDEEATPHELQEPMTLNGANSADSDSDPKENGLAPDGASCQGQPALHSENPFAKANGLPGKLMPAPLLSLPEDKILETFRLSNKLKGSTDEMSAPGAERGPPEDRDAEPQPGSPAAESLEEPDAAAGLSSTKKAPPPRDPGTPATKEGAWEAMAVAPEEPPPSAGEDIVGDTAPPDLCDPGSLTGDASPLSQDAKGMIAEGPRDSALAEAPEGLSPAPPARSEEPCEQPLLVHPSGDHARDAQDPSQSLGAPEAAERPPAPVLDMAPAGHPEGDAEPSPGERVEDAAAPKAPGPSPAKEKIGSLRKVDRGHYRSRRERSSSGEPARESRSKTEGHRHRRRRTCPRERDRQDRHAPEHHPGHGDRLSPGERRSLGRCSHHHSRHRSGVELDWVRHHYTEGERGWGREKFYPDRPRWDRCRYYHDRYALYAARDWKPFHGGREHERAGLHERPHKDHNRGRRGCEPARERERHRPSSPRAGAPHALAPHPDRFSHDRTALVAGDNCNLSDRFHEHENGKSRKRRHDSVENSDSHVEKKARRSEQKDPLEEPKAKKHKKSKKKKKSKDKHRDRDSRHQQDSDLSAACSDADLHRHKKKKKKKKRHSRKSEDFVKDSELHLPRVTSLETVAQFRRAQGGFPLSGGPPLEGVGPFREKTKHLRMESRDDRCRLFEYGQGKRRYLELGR
Method in brief: (§1)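 HEK293T lysate, 495 µg per sample in Tris/CHAPS/IGEPAL buffer with protease inhibitors, was treated in triplicate with fragment at 200 µM or vehicle for 3 h and then with Biotin-Ahx-Ub-VS at 0.5 µM final for 1 h. Labelled DUBs were NeutrAvidin-enriched, digested with LysC and trypsin, and run by diaPASEF LC-MS/MS. Spectronaut label-free quantities were global-median-normalised, and values are average log2 fragment/vehicle ratios by unpaired t-test on proteins with ≥2 unique peptides.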

USP46 = USP46 (UniProt P62068)
Method in brief: as §1

USP47 = target: T2, USP47 (UniProt Q96K76)
T2 sequence (whole entry): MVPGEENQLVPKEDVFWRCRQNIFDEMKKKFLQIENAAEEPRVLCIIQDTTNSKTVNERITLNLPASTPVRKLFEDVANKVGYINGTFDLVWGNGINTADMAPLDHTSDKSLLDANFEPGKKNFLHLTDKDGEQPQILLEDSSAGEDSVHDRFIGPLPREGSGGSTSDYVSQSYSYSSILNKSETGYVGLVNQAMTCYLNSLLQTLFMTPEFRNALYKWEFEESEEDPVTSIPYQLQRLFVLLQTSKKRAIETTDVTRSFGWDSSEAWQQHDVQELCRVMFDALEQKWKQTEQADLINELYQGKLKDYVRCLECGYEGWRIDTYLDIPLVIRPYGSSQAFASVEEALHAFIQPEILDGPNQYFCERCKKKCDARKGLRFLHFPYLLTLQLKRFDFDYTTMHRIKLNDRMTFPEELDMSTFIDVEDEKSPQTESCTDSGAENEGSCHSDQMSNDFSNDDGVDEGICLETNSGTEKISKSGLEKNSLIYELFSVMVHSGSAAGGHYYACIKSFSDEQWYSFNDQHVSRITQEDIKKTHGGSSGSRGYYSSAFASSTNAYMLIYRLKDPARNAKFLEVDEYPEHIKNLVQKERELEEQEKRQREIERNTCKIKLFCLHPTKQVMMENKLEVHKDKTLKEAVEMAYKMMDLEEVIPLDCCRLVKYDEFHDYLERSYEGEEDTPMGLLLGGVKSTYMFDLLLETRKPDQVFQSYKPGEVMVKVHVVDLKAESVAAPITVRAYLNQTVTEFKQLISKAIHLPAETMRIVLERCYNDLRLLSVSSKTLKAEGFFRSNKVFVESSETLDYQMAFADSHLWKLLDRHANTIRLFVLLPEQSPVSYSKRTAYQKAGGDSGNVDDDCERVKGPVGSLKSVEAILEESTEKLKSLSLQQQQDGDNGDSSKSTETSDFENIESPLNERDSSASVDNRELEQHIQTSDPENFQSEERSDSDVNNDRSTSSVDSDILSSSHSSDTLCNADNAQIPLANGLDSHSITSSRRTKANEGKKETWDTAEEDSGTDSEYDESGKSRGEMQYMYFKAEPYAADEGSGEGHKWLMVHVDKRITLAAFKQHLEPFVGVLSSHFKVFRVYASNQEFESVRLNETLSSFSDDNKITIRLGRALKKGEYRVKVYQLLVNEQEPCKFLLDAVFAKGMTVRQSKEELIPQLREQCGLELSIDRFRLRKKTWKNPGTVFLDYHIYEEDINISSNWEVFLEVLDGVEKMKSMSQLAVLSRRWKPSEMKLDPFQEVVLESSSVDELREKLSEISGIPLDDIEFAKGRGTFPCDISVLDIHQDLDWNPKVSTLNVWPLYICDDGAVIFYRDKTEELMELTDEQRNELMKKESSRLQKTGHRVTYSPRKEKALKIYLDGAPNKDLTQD
Method in brief: as §1

USP48 = target: T3, USP48 (UniProt Q86UV5)
T3 sequence (whole entry): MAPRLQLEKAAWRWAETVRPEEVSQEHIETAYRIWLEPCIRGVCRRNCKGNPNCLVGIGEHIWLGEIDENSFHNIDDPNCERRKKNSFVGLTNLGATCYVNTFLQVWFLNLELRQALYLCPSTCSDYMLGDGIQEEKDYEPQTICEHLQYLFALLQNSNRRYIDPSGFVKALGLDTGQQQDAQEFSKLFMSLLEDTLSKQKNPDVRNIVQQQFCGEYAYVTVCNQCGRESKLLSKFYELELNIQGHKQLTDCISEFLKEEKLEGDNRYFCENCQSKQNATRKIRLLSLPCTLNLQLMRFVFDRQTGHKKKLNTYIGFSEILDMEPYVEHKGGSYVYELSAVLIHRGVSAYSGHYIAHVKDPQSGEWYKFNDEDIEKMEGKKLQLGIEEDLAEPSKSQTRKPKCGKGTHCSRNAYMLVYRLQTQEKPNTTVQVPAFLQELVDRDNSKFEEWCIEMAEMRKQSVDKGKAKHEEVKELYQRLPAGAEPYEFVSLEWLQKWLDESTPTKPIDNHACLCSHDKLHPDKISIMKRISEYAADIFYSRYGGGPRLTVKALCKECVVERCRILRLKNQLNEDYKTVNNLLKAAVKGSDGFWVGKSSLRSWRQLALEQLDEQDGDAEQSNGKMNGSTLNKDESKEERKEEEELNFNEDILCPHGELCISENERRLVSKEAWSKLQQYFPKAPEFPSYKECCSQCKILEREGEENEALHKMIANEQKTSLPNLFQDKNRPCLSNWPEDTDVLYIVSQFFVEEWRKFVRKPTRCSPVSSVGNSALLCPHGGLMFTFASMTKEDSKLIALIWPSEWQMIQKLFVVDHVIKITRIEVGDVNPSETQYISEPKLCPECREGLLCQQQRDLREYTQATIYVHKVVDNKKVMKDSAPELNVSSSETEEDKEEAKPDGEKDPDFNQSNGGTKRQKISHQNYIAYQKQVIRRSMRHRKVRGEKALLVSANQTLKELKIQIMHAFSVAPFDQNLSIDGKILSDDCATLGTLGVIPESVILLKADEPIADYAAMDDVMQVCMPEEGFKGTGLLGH
Method in brief: as §1

USP5 = target: T4, USP5 (UniProt P45974)
T4 sequence (whole entry): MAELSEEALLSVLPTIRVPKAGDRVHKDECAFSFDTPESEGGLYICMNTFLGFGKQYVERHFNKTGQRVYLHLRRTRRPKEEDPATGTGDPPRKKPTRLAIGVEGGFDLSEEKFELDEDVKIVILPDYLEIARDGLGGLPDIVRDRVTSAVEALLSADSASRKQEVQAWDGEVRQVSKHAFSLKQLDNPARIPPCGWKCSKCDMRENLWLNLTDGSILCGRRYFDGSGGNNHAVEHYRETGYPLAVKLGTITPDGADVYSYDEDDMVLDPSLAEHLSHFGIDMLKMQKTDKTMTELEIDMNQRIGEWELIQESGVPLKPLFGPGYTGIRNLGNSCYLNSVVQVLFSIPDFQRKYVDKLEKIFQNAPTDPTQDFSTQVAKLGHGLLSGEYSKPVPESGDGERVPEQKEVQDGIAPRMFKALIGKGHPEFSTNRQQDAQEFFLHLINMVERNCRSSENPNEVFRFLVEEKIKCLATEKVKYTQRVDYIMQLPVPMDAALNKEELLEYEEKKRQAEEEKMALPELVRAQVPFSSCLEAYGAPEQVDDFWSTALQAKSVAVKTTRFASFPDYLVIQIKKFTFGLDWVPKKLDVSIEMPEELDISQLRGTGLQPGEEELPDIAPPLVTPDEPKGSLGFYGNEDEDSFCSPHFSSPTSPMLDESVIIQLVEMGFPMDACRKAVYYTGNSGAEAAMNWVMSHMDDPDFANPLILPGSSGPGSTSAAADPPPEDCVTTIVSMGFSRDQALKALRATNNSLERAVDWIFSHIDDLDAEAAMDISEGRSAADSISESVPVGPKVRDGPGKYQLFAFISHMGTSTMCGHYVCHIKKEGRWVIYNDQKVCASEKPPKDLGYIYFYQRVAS
Method in brief: as §1

USP54 = USP54 (UniProt Q70EL1)
Method in brief: as §1

USP7 = USP7 (UniProt Q93009)
Method in brief: as §1

USP8 = target: T5, USP8 (UniProt P40818)
T5 sequence (whole entry): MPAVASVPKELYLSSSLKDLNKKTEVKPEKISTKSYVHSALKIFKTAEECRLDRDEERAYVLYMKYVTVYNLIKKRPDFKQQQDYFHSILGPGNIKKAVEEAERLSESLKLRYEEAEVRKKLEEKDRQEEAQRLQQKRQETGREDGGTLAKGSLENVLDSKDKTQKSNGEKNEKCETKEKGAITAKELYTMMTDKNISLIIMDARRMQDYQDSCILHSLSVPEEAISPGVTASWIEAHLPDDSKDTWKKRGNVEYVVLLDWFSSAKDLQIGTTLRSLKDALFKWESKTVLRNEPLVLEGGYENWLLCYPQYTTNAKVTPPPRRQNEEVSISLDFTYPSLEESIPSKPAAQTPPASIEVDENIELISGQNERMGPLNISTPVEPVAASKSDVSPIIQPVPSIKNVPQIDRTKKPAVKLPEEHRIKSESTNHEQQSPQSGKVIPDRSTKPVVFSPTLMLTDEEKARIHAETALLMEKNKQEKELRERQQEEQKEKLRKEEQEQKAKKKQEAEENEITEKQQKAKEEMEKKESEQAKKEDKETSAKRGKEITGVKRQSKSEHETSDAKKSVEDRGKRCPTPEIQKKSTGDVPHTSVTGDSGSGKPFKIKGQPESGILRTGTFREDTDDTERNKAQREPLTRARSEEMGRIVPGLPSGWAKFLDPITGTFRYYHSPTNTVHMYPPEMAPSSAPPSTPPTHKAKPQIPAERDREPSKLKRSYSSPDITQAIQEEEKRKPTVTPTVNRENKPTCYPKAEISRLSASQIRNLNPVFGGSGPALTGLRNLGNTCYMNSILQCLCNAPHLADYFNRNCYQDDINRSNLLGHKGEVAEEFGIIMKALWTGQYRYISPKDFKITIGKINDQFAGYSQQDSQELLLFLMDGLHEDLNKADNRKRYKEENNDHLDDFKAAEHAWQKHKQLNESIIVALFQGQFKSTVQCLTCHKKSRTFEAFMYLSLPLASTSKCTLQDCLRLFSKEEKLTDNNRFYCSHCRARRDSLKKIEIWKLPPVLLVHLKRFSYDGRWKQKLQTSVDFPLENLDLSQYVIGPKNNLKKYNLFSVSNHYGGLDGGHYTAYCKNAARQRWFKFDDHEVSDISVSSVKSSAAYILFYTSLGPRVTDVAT
Method in brief: as §1

USP9X = USP9X (UniProt Q93008)
Method in brief: as §1

UniProt O00487 = target: UniProt O00487
Method in brief: as §1

Sequence of USP9X (Q93008 whole entry): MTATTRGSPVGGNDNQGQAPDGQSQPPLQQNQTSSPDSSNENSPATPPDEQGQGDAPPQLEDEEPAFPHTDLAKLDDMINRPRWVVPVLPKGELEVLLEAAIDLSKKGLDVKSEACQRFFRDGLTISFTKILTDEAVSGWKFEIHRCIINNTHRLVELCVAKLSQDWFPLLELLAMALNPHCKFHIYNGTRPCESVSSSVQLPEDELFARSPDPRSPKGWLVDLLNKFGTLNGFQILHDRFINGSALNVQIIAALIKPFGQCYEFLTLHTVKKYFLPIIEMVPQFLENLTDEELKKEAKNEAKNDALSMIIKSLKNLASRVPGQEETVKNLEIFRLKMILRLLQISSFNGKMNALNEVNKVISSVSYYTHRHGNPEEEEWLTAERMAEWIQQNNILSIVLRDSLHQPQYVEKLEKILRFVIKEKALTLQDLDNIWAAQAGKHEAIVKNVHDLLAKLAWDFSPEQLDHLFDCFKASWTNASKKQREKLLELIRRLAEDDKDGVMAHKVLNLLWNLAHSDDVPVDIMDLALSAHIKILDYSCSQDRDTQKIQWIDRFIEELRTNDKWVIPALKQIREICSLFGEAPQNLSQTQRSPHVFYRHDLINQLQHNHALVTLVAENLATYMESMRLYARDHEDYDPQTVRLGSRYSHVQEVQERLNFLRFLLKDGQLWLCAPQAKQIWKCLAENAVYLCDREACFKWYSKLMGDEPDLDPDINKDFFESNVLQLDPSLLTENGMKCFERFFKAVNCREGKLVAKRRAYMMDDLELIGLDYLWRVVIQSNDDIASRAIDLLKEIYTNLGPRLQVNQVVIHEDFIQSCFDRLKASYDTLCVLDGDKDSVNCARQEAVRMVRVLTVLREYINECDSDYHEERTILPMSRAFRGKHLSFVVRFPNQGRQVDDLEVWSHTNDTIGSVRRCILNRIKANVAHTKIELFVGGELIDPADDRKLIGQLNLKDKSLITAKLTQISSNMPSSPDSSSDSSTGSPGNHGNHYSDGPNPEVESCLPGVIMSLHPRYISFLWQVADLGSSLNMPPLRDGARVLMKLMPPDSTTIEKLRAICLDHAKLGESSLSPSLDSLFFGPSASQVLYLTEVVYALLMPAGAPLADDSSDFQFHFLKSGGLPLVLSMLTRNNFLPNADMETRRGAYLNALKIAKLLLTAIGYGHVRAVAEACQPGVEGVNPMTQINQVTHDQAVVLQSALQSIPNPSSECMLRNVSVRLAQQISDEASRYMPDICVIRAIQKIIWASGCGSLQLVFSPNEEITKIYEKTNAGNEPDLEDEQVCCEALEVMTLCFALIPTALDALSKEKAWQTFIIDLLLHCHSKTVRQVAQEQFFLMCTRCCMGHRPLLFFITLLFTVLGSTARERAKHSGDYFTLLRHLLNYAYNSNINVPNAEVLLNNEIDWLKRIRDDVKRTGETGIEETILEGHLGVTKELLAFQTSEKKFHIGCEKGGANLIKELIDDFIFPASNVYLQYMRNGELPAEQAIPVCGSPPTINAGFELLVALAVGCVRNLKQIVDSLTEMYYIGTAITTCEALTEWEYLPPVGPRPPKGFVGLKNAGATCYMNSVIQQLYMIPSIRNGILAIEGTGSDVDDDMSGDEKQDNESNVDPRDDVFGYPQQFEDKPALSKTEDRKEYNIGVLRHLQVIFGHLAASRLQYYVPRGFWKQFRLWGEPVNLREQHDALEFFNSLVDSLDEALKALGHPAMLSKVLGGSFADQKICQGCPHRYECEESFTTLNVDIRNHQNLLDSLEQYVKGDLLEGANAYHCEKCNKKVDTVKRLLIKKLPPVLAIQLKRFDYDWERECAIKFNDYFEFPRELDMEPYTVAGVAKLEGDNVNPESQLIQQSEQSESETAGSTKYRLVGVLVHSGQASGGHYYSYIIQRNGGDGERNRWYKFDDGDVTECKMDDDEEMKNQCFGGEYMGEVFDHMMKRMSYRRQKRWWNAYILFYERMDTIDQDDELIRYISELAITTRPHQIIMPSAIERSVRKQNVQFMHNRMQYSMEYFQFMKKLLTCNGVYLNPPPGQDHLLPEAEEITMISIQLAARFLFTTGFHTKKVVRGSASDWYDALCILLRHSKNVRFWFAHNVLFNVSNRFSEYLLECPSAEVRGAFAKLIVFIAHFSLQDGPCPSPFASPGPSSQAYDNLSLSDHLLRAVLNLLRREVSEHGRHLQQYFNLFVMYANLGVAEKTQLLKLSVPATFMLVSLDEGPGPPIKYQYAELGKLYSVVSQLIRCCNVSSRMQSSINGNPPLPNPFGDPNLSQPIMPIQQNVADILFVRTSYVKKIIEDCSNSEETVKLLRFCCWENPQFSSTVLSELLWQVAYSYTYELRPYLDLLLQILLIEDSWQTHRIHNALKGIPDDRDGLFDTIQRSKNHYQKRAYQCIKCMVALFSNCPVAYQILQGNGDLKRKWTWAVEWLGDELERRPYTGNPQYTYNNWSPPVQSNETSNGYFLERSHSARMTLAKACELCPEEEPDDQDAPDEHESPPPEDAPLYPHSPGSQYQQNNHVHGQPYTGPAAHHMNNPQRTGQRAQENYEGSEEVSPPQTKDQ
Sequence of UniProt O00487 (O00487 whole entry): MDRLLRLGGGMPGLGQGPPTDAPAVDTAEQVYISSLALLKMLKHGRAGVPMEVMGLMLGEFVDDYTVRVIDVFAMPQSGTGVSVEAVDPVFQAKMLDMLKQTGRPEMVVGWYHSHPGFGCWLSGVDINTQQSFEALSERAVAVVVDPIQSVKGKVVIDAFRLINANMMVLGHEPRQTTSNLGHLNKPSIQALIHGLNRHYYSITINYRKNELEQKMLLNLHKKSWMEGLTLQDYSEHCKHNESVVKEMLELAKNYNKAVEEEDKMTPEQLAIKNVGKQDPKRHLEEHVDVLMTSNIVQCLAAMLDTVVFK
Sequence of USP7 (Q93009 whole entry, looked up): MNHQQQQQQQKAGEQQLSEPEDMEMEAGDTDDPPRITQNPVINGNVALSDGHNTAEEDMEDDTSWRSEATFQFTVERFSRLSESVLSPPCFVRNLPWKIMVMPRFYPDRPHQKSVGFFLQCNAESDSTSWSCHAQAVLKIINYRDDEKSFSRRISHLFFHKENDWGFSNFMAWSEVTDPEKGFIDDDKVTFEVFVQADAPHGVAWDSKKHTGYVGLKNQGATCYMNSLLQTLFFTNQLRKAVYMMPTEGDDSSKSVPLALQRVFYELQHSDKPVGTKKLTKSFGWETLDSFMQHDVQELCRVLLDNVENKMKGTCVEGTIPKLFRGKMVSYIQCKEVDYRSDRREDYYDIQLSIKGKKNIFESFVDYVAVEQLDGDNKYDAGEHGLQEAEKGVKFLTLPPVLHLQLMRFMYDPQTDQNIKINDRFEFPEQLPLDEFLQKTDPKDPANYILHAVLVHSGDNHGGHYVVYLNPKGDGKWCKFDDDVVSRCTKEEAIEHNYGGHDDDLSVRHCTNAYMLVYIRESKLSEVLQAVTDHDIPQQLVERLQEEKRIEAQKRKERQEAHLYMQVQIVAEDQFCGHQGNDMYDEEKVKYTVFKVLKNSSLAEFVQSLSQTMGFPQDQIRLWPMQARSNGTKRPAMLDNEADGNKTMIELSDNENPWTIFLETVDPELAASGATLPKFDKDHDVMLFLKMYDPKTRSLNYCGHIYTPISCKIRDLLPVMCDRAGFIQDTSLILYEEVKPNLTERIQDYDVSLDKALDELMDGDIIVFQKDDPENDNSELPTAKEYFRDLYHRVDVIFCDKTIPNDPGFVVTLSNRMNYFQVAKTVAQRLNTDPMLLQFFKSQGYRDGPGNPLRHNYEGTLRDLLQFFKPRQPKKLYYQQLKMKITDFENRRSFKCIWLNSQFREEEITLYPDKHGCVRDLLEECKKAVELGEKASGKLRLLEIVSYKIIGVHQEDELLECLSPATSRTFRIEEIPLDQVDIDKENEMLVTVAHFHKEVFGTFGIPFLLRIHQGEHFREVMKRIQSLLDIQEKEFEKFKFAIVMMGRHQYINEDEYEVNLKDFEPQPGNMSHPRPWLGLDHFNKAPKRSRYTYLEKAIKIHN
Sequence of USP46 (P62068 whole entry): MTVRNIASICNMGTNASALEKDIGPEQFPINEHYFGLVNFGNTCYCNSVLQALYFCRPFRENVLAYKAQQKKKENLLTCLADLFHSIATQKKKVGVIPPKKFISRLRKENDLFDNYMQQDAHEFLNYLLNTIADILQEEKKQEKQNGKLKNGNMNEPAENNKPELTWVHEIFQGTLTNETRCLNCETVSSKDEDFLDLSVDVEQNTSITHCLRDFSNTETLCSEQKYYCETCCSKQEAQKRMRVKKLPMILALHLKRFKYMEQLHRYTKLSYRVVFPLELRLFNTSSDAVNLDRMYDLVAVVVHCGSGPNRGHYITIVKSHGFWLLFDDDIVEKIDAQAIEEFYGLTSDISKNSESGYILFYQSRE

CC1Cc2ccccc2N1C(=O)CCl (stereo not given)
log2 ratio of Biotin-Ahx-Ub-VS probe labelling (USP42): -0.0391
log2 ratio of Biotin-Ahx-Ub-VS probe labelling (USP46): -0.226
log2 ratio of Biotin-Ahx-Ub-VS probe labelling (USP47): -0.675
log2 ratio of Biotin-Ahx-Ub-VS probe labelling (USP48): -0.686
log2 ratio of Biotin-Ahx-Ub-VS probe labelling (USP5): 0.363
log2 ratio of Biotin-Ahx-Ub-VS probe labelling (USP54): 0.538
log2 ratio of Biotin-Ahx-Ub-VS probe labelling (USP7): -1.33 (active)
log2 ratio of Biotin-Ahx-Ub-VS probe labelling (USP8): -0.238
log2 ratio of Biotin-Ahx-Ub-VS probe labelling (USP9X): -0.267
log2 ratio of Biotin-Ahx-Ub-VS probe labelling (UniProt O00487): -0.194
